Screens (PubChem)
TEAD-YAP block: TEAD-YAP interaction inhibition, primary screen, TEAD-YAP interaction inhibitor project, luminescence, HEK-TIYL cells | AID 1259422, 2018 | TEAD-Gal4/YAP UAS-luciferase luminescence | inhibition, % at 9.12 µM | 640,000 tested, 1.4% active; in the data active = inhibition above about 32%
GPR151 ag: activators of human GPR151, primary screen, cell-based, PathHunter beta-arrestin, luminescence; AID 1508602, 2020; PathHunter beta-arrestin GPR151 cells; activation, % at 11.2 µM; 650,000 tested, 1% active; G-protein coupled receptor 151 (Homo sapiens), Q8TDV0; in the data active = activation above about 4.9%
Target sequence (Q8TDV0 whole entry, looked up): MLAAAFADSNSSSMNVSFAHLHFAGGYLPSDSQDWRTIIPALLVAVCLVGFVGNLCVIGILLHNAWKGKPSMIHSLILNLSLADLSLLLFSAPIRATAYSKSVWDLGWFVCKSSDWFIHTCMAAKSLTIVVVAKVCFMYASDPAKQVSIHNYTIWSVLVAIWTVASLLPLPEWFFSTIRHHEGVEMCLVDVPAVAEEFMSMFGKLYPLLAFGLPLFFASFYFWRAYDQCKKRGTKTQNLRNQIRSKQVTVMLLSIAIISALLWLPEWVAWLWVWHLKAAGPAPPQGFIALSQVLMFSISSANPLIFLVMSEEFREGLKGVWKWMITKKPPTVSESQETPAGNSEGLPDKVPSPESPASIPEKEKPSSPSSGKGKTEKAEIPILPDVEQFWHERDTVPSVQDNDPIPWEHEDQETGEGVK
FBW7 act: FBW7 E3 ligase activators, primary screen, biochemical, AlphaScreen, human. F-box/WD repeat-containing protein 7 (Homo sapiens), Q969H0. AlphaScreen FBW7–phospho-cyclin E peptide binding, activator screen. normalized activity (activation), % at 26.1 µM. 650,000 tested, 0.13% active; in the data active = normalized activity above about 1.9%;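 also: purified mutant Fbw7 with reduced substrate affinity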
MITF primary: MITF inhibitors, primary screen, biochemical, AlphaScreen, human. Microphthalmia-associated transcription factor (Homo sapiens), O75030. AlphaScreen MITF homodimerization, bead proximity signal. inhibition, % at 2.6 µM. 650,000 tested, 0.91% active; in the data active = inhibition above about 50%
Large screens that a line does not name were inactive; ! = not confirmed by another sample. A selection: hits, their analogues and other compounds. The true share with any hit is near 3.5%.

C=CCn1c(SCC(=O)OCC)nc2sc3c(c2c1=O)CCC(C(C)(C)C)C3 (centres undefined)	TEAD-YAP block 38
Cc1cc(S(=O)(=O)N2CCN(c3ccccc3O)CC2)c(C)s1	none
CN1C(=O)C(O)(CC(=O)c2ccc(F)cc2)c2ccccc21 (centres undefined)	none
O=C(CSc1nc2ccccc2[nH]1)Nc1ccc(Cl)cn1	TEAD-YAP block 75
Cc1ccc(C(=O)N/N=C/c2ccc(O)c(O)c2O)c(C)c1	MITF primary 57
COc1cccc(C(=O)Nn2c(-c3cccc(OC)c3)nc3ccccc3c2=O)c1	none
COc1cccc(NC(=S)N/N=C/c2ccc(O)cc2)c1	TEAD-YAP block 60
O=C1c2ccccc2S(=O)(=O)N1CC(O)Cn1c2c(c3ccccc31)CCCC2 (centres undefined)	none
Cc1ccc(C(=O)Nc2ccc(Cl)cc2)cc1S(=O)(=O)N1CCOCC1	none
COc1cc(/C=C(/C#N)C(=O)NCC2CCCO2)ccc1OCc1ccc(C(=O)O)cc1 (centres undefined)	none
CCOC(=O)c1c(NC(=O)CSc2ccccc2)sc(CC)c1-c1ccccc1	MITF primary 70
COc1ccc(-c2nc(Nc3ccccc3OC)sc2CC(=O)O)cc1	TEAD-YAP block 51
c1ccc(Cc2nc3ccc(Nc4nccc(-c5cncc(N6CCOCC6)c5)n4)cc3o2)cc1	none
COC(=O)c1ccc(NC(=O)c2cc(OC)c(OC)c(OC)c2)cc1	TEAD-YAP block 59
CCCCNC(=O)CCn1nc(-c2ccccc2)c2ccccc2c1=O	none
O=[N+]([O-])c1cccc(S(=O)(=O)NCc2ccco2)c1	none
O=[N+]([O-])c1ccc(OCC(O)CN(CCO)CC(O)Cn2ccc3ccccc32)cc1 (centres undefined)	none
COc1cccc(C2CC(=O)Nc3cc(C)c(C)cc32)c1OC (centres undefined)	none
N#CC1=C2SCC(O)(c3ccc(F)cc3)N2C(=O)CC1c1cccc(F)c1 (centres undefined)	TEAD-YAP block 54
O=C(O)Cc1c(-c2ccccc2)c2cc(Br)ccc2[nH]c1=O	none
Cc1ccc(Cc2cnc(NC(=O)COc3ccccc3)s2)cc1	TEAD-YAP block 52
O=C1N[C@@H](Cc2ccccc2)C(=O)N2CCN(Cc3ccsc3)C[C@H]12	none
CC(C)NCCCOc1ccc(Cl)cc1Br	TEAD-YAP block 32.3
CC(=O)Nc1ccc(-c2cn3ccccc3n2)cc1	TEAD-YAP block 38.5
O=C(CCn1c(=O)[nH]c2ccsc2c1=O)Nc1ccc(-c2ccccc2)cc1	none
COC(CNC1CCCc2c1[nH]c1ccc(C)cc21)OC (centres undefined)	none
O=C(CCc1ccccc1)Nc1ccc(Cc2ccncc2)cc1	TEAD-YAP block 40
CCC(CC)NC(=O)c1cccc(I)c1	TEAD-YAP block 33.6
O=C(COc1ccccc1)Nc1ccc(Oc2ccc3c(c2)C(=O)NC3=O)cc1	TEAD-YAP block 51
O=C1CCC(CCNCc2ccc(F)cc2)N1Cc1cccc(-n2cccn2)c1 (centres undefined)	none
NC1=NC(=O)/C(=C\c2ccc([N+](=O)[O-])o2)S1	MITF primary 80
COc1ccc(-c2nnn(CC(=O)Nc3ccccc3N3CCOCC3)n2)cc1OC	none
c1ccc(OCCNCCN2CCOCC2)cc1	none
NC(=O)c1csc(N2CCN(c3ccccn3)CC2)n1	none
O=C(Nc1ccc2c(c1)CN(C(=O)c1ccco1)CC2)c1cccc2ccccc12	TEAD-YAP block 45
COc1ccc(NC(=O)/C(C#N)=N\Nc2nc3c([nH]2)c(=O)n(C)c(=O)n3C)cc1	none
O=C1/C(=C\c2ccco2)N2CCC1CC2	none
CCOc1cccc(/C=N/NC(=O)c2cc(-c3cccc([N+](=O)[O-])c3)n[nH]2)c1O	TEAD-YAP block 60
N[C@@H](Cc1ccc(O)c(O)c1)C(=O)O	MITF primary 79.2!
CN1CCN(c2ccc(-c3nc(NCCCN4CCCC4=O)c4ncn(-c5ccsc5)c4n3)cc2)CC1	TEAD-YAP block 35
O=C(C[n+]1cccc(C(=O)Nc2ccccc2)c1)c1ccc(N2C(=O)c3ccccc3C2=O)cc1	none
CN(C)c1ncc(/C=C2/C(=O)NC(=O)N(Cc3ccco3)C2=O)cn1	MITF primary 79
COC(=O)c1c(N)sc(C(=O)Nc2cccc(Cl)c2C)c1C	TEAD-YAP block 69
COc1ccc(-c2nc(-c3ccccn3)no2)cc1	TEAD-YAP block 96.6
CNC(=O)C1CCN(S(=O)(=O)c2c(C)noc2C)CC1	none
COCCOC(=O)C1=C(C)NC(C)=C(C(=O)OCCOC)C1c1ccc(-c2ccccc2[N+](=O)[O-])o1	none
COC(=O)c1cc(C)nc2c1C(=O)C(=O)C=C2N1CCOCC1	TEAD-YAP block 41
CC1CCN(C2CCN(S(=O)(=O)c3ccc4ccccc4c3)CC2)CC1	none
NC(=O)c1ccc(Nc2nccc(-c3cccc(Nc4ccccc4)c3)n2)cc1Cl	TEAD-YAP block 36
O=C1c2ccccc2C(=O)c2c(NCCCN(CCO)CCO)cccc21	TEAD-YAP block 41
Cc1cccc(Nc2ncnc3c2cnn3-c2cccc(C)c2)c1	none
c1ccc2c(c1)Cn1nc(-c3c[nH]c4ccccc34)nc1-2	TEAD-YAP block 76.8
CS(=O)(=O)c1ccccc1C(=O)Nc1nc(-c2ccc(C#N)cc2)cs1	TEAD-YAP block 34
CC(C)NCCOCCOc1ccccc1I	none
COCc1c(C(=O)N/N=C/c2ccc(Cl)cc2)nnn1-c1nonc1N	none
N/C(=N\N=C\c1ccc2c(c1)OCO2)SC1CC(=O)N(c2ccc(C(=O)O)cc2)C1=O (centres undefined)	none
CC(C)C[C@H]1NC(=O)[C@@H]2C[C@H](NC(=O)c3cccc(F)c3F)CN2C1=O	none
CN(C)c1ccc(CN(CCO)CCO)cc1	none
Cc1ncn(-c2ccc(Nc3ncc4cccc(-c5cnn(CC6CC6)c5)c4n3)cc2)n1	TEAD-YAP block 49
Cc1nc(N/N=C/c2ccc(O)cc2O)cc(-c2ccccc2)n1	none
CCCCN(c1ccccc1)c1ncnc2c1cnn2C	none
O=C(CSCC(=O)Nc1ccc2nc(SCC(=O)Nc3ccccc3)sc2c1)Nc1ccc2ccccc2c1	none
Cc1cccc(NC(=O)CSc2nc(C)cc(C)c2C#N)n1	TEAD-YAP block 81
C/C(CC(=O)Nc1ccc2c(c1)OCCO2)=N\NC(=O)c1cc2ccccc2cc1O	none
COc1ccccc1N1CCN(CC(=O)Nc2sc3c(c2C#N)CCCC3)CC1	none
CCN(CC)S(=O)(=O)c1cc(C(=O)Nc2ccc(Br)cc2)ccc1OC	TEAD-YAP block 46.6
Cc1ccccc1C(=O)O/N=C(\N)c1ccccn1	TEAD-YAP block 49
